Bioassay records as filed in PubChem.
A selection: hits, their analogues and other compounds. The true share with any hit is near 3%.
KCNH2 WT inh: KCNH2 (human, wildtype) channel inhibition | Q12809 | U2OS, BacMam KCNH2, thallium flux FluxOr; stronger effect = lower value | activity change, % at 1.84 µM | 340,000 tested, 0.37% active | AID 720551;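 active = maximum activity change below -70%; inconclusive = maximum activity change between -70% and -50%; inactive = maximum activity change above -50%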; note: % is set by controls: 0 for no effect and ±100 for the full control effect
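U2OS cells were transduced with wild-type KCNH2 virus (2.03 x 10^8 / mL) for 4 h at room temperature, then cultured overnight at 37 C. Thallium flux was read with FluxOr dye. Rate constants were normalized to DMSO controls.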
Chronic BCR inh: inhibitors of chronic active B-cell receptor signaling; AID 493014; Potency, µM (highest dose often 46.1 µM), inactives show at the top dose activity change, negative = inhibition, actives largely listed as inhibitors; 340,000 tested, 0.05% active; ABC-DLBCL IkBa-CBG/CBR reporter, luminescence ratio, 4 h; active = well fitted inhibition curve with a large enough effect in the signal ratio, with a control signal flat, not every such curve was filed as active; inconclusive = small, poorly fitted or top-dose-only effect, or effect the other way, or a change in a side signal; the % refers to the signal ratio;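 note: potency is the fitted concentration of half-maximal effect; plate controls were basal doxycycline-induced cells for no effect and cells given 10 µM MG132 for full effect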
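TMD8 ABC-DLBCL cells carrying doxycycline-inducible green luciferase fused to IkappaBalpha plus unfused red luciferase were exposed to compounds (up to 46 uM) for 4 hrs at 37C. Activity came from the overlap-corrected green/red luminescence ratio.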
ALOX12 inh: ALOX12 (human) lipoxygenase inhibition | Potency, µM (series often up to 108 µM), for the others: top-dose activity change, negative = inhibition, most hits filed as inhibitors | purified 12hLO, xylenol orange hydroperoxide absorbance | 580,000 tested, 1.1% active; active = well fitted inhibition curve with a large enough effect; inconclusive = small, poorly fitted or top-dose-only effect, or another doubt; inactive = no such curve, though single readings can be large or run the other way; note: potency is the fitted concentration of half-maximal effect; % is set by controls: 0 for no effect and ±100 for the full control effect
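Purified human 12hLO (150 nM final) in 25 mM Hepes, 0.01% Triton X-100, pH 7.0 was preincubated 15 min at room temperature with compound. Then 40 uM arachidonic acid was added, 30 min. Hydroperoxide was read by Fe-XO absorbance ratio 573/405 nm.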
ClpP mod: qHTS Assay for Activators of ClpP | ATP-dependent Clp protease proteolytic subunit (Bacillus subtilis (strain 168)), P80244 | purified B. subtilis ClpP, FRET peptide cleavage, 20 min | Potency, µM (titrated, usually from 57.5 µM), for the others: at the top dose activity change, negative = active | 340,000 tested, 1.9% active | AID 651965, 2013; active = well fitted falling curve with a large enough effect; inconclusive = small, poorly fitted or top-dose-only effect; inactive = no such curve, though single readings can be large or run the other way; note: potency is the fitted concentration of half-maximal effect; the source files actives as falling curves though it sought activators and does not explain the sign; nearly all actives have a fitted effect of over 65% in size
Target sequence (P80244 whole entry, looked up): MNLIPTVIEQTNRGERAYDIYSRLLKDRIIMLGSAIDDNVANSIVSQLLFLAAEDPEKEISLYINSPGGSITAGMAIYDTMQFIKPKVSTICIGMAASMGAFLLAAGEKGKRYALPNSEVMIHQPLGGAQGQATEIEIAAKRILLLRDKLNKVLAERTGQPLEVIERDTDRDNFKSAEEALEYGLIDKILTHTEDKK
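ClpP 10 microg/mL final, pH 8 Tris/KCl buffer with BSA, glycerol, Tween-20; compound pinned in; FRET-FV substrate; RT 20 min; Ex320/Em430; ΔFRET vs ADEP 5.8 microM, DMSO, no enzyme.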
LDHA block: LDHA (human) enzyme inhibition | P00338 | purified LDHA, NADH/diaphorase-resazurin fluorescence; stronger effect = lower value | activity change, % (values are at about 110 or 230 µM) | 480,000 tested, 0.15% active | AID 1347041; in the data active = activity change below about -30%; inconclusive = mostly about -25% to -30%;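 note: plate controls were DMSO wells for no effect and wells without enzyme for full effect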
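Enzyme activity of human lactate dehydrogenase 5 (2 nM; 0.06 mM NADH, 0.2 mM pyruvate, 5 min, RT) is measured via a resazurin/diaphorase fluorescence readout of residual NADH.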
KCNH2 3.1 inh: blocks the human KCNH2 3.1 channel isoform; U2OS KCNH2 3.1, thallium flux FluxOr; stronger effect = lower value; activity change, % (tested at about 1.8 µM); 340,000 tested, 0.95% active; AID 720553;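 active = maximum activity change below -70%; inconclusive = maximum activity change from -70% to -50%; inactive = maximum activity change above -50%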;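 note: thallium influx rate constant from kinetic fluorescence after stimulation buffer; % is set by controls: 0 for no effect and ±100 for the full control effect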
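Virally transduced U2OS (3.1 isoform, 4 h infection in dark at RT) → overnight 37 C → FluxOr + Red40 in HBSS/HEPES, 45 min → stimulation buffer, 2 min kinetic read → rate constant vs DMSO controls.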
Active calls of the source: *; ? = inconclusive; . = no result shown; [ ] = another dose, or the depositor's remark.

SMILES	KCNH2 WT inh	Chronic BCR inh	ALOX12 inh	ClpP mod	LDHA block	KCNH2 3.1 inh
Cc1ccc(NC(=O)c2cn(CCC#N)nc2-c2ccc3c(c2)OCCO3)c([N+](=O)[O-])c1	12	-23%	-16%	28µM*	-8	-8
COc1ccc2c3c1OC1C(O)C=CC4C(C2)[N+](C)(C)CCC341 (stereo not given)	-2	1%	45µM*	2%	-72*	2
CN1CCN(c2ccc(NC(=O)c3ccc(-c4ccc(Cl)cc4)o3)cc2)CC1	16	?	0%	4%	-7	-95*
Cn1nc(C2CCCC2)cc1[C@H]1CN2CC[C@H]1C[C@@H]2CNC(=O)c1ccc2c(c1)OCO2	.	.	-10%	.	.	.
ClCCN1CCOCC1	.	.	?	.	-1	.
COc1ccc(-n2c(/C=C/c3ccc(O)c(OC)c3)nc3ccccc3c2=O)cc1	-12	?	?	-4%	0	-13
COc1ccc2c(c1)C1(CCN(C(=O)c3ccccc3Br)C1)C(=O)N2 (stereo not given)	.	.	32µM*	.	.	.
COc1ccc(C=C2C(=O)NC(=S)NC2=O)cc1OC	-9	.	?	.	0	19
O=C(c1ccc(Cl)cc1)C1CCCN(Cc2cccc3cccnc23)C1 (stereo not given)	-71*	-14%	-28%	.	1	-99*
CC=C(CC)C1(CCC)C(=O)NC(=S)NC1=O	42	.	?	0%	-4	0
COc1cc(CNC2CN3CCC2CC3)cc(Cl)c1OCc1ccccc1 (stereo not given)	.	.	?	.	2	.
COC(=O)C1=C(c2ccccc2OCc2ccccc2)C[C@@H]2CC[C@H]1N2C(=O)NCc1ccc(N(C)C)cc1	-13	?	-6%	0%	4	-116*
CS(=O)(=O)c1ccc(C2=C(CNC(=O)c3nccs3)[C@H]3CC[C@@H](C2)N3CCOc2ccccc2)cc1	?	.	-13%	-1%	-15	-78*
Clc1ccccc1CN1CCN(c2ccccc2)CC1	-9	14%	0.89µM*	2%	-10	-12
CC(N)Cc1ccc2oc3ccccc3c2c1 (stereo not given)	.	.	-7%	.	1	.
COc1cccc(N2C(=O)NC(=O)/C(=C/c3ccc4c(c3)Cc3ccccc3-4)C2=O)c1	-2	?	?	1%	-24	4
Cc1nc2cc(C(F)(F)F)ccc2n1C1CCN(Cc2nnnn2CCc2ccccc2)CC1	-7	?	-19%	?	-3	-81*
Cc1ccc(N2C(=O)/C(=C/N3CCN(C(=O)c4ccco4)CC3)C(=O)NC2=S)cc1C	-1	-3%	40µM*	-4%	-6	-7
CCCC[N+]12CCC(CC1)C(=C(c1ccccc1)c1ccccc1)C2	14	-14%	?	-1%	-106*	-15
C#CC1(O)CCC2C3CCC4=CC(=O)CCC4=C3C=CC21C (stereo not given)	-1	.	?	28µM*	20	12
COc1ccc(N2C(=O)NC(=O)C3(Cc4cc(C)ccc4N(C)C3)C2=O)cc1 (stereo not given)	.	.	?	.	1	.
COc1ccccc1N1C(=O)NC(=O)/C(=C/c2ccc3c4c(cccc24)CC3)C1=O	16	?	50µM*	-21%	-21	2
CCNC(=O)NC[C@H]1C[C@@H]2CCN1C[C@@H]2c1cc(-c2ccccc2)nn1C	.	.	18%[176 µM]	.	.	.
Clc1ccc(N2CCN(Cc3ccccc3Cl)CC2)cc1	17	0%	?	1%	-9	?
Clc1cc(CNC2CN3CCC2CC3)cc(Cl)c1OCc1ccccc1 (stereo not given)	.	.	?	.	2	.
SMILES	KCNH2 WT inh	Chronic BCR inh	ALOX12 inh	ClpP mod	LDHA block	KCNH2 3.1 inh
O=C1NC(=S)NC(=O)C1Cc1ccccc1	-14	.	28µM*	-5%	-7	8
CCCCn1c(C)c(C(=O)OCC)c2cc(O)ccc21	.	.	-1%	.	12	.
COCCCn1c(N)c(C(=O)NCCC(C)C)c2nc3ccccc3nc21	5	?	0%	32µM*	33	-8
O=C/C=C/c1ccccc1	-10	5%	1%	-1%	-3	4
NCC(=O)c1ccc(Cl)c(Cl)c1	.	.	?	-3%	-31*	.
COc1ccccc1CC(=O)N1CCN(CCc2ccccc2)CC1	7	-4%	-29%	.	-4	9
CCC[N+]12CCC(CC1)C(=C(c1ccccc1)c1ccccc1)C2	2	-4%	27%	-1%	3	0
O=C(NCc1ccccc1)[C@H]1CN2CCC1C[C@@H]2Cn1cc(CC2CCCCC2)nn1 (stereo not given in full)	.	.	20%[176 µM]	.	.	.
Cc1ccc(-n2c(C)nc3ccccc3c2=O)cc1C	20	-5%	-14%	-3%	-14	16
COc1ccccc1C(=O)Nc1ccc2nc(SCC(=O)N3CCCc4ccccc43)sc2c1	.	.	-17%	10µM*	4	.
Nc1ccc2c(c1)Cc1ccccc1-2	2	-11%	-4%	11µM*	-2	-7
CSc1nc(N)c2c(n1)OC(N)=C(C#N)C2c1ccccc1F (stereo not given)	.	.	?	.	-3	.
CC(O)C1C=CC=CC(=O)OC2CC3OC4C5OC5(C)CCC4(COC(=O)C4OC4(C)C(O)CO1)C2(C)C31CO1 (stereo not given)	11	.	32µM*	0%	-2	.
Cc1ccc(N/N=C/C=C/c2ccco2)cc1	2	.	?	13µM*	-1	7
O=C1NC(=S)N(c2ccc(Br)cc2)C(=O)/C1=C/N1CCN(C(=O)c2ccco2)CC1	6	?	?	-1%	-6	7
Oc1ccc(/C=N/NP(=S)(c2ccccc2)c2ccccc2)cc1O	-8	-3%	32µM*	1%	9	-5
Cc1cccc(N2CCN(CCc3ccccc3)CC2)c1C	-48	15%	?	-1%	-3	-82*
CN1CCN(C(=O)Cc2c[nH]c3ncc(-c4ccsc4)cc23)CC1	.	.	12%[176 µM]	.	.	.
COC[C@H]1CCCN1C[C@H]1CN2CC[C@H]1C[C@@H]2CNC(=O)Nc1ccsc1	.	.	-10%[176 µM]	.	.	.
CCCNC(=O)OC[C@H]1C[C@@H]2CCN1C[C@@H]2c1cc(C(CC)CC)nc(-c2ccncc2)n1	.	.	8%	.	.	.
Cn1c2ccccc2c2c(C(=O)N3CCC4(CC3)OCCO4)cn(C3CCCCC3)c(=O)c21	9	?	0%	18µM*	0	-10
CC(=O)N1CCC2(CC1)CC(=O)c1cc(OCC(=O)N3CCC4(CC3)OCCO4)ccc1O2	-7	5%	1%	4%	-2	0
COc1ccc(CC(C)NCCC(c2ccccc2)c2ccccc2)cc1 (stereo not given)	-96*	-1%	?	-1%	0	-101*
NNCc1cccnc1	.	.	?	.	1	.
